Publication PMC7862700, “An all-to-all approach to the identification of sequence-specific readers for epigenetic DNA modifications on cytosine”

Assays:
Experiment in all cases: DAPPL (digital affinity profiling via proximity ligation, sequencing); 10 mM Tris-HCl pH 7.5, 50 mM NaCl, 1 mM DTT, 4% glycerol, room temperature, 30 min; GST-TFs on glutathione beads, 16-mer random dsDNA library, 0.1% formaldehyde crosslink after washing; high values mean tight binding
FLI1 = molecular target: T1, FLI1 (Homo sapiens, UniProt Q01543 1-452); conditions: protein: recombinant; tags: N-terminal GST; dsDNA, one strand shown
T1 sequence: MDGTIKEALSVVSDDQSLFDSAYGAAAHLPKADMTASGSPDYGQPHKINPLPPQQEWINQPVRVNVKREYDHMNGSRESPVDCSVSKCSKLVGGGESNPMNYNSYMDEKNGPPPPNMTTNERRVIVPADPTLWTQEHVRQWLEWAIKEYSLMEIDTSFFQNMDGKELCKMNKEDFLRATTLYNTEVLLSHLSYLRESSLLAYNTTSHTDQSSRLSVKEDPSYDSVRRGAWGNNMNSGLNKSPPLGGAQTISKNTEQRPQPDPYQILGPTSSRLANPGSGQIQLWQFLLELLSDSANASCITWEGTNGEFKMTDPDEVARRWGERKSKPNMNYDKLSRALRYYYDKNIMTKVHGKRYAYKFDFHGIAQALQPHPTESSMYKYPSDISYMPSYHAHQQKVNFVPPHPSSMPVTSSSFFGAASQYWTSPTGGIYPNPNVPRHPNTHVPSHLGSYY
In short: (§1)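 A tag-only sample was pooled with DNA-barcoded human transcription factors that had been expressed in yeast as GST fusions and captured on glutathione beads. The pools were incubated for 30 min at room temperature with 200 nmole of a random double-stranded 16-mer DNA library in Tris/NaCl/DTT/glycerol buffer, then washed, crosslinked with 0.1% formaldehyde, proximity-ligated (BsaI/T4 ligase, 1 h, 37 °C), PCR-amplified and sequenced on an Illumina NextSeq500. Binding signal is each hexamer's read frequency for a factor divided by its frequency for the tag-only sample.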

ELK1 = molecular target: T2, ELK1 (Homo sapiens, UniProt P19419 1-428); conditions: protein: recombinant; tags: N-terminal GST; dsDNA, one strand shown
T2 sequence: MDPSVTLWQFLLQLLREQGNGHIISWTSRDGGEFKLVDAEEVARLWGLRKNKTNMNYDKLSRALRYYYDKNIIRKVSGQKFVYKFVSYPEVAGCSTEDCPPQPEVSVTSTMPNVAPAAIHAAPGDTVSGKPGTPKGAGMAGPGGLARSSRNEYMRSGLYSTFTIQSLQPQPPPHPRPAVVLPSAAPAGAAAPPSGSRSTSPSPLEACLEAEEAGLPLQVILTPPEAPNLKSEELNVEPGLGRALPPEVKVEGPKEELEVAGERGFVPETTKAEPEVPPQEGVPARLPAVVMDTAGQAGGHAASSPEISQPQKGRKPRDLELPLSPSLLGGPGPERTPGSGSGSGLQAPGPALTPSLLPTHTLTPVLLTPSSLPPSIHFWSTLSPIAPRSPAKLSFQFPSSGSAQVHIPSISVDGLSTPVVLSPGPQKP
In short: as §1

GABPA = molecular target: T3, GABPA (Homo sapiens, UniProt Q06546 1-454); conditions: protein: recombinant; tags: N-terminal GST; dsDNA, one strand shown
T3 sequence: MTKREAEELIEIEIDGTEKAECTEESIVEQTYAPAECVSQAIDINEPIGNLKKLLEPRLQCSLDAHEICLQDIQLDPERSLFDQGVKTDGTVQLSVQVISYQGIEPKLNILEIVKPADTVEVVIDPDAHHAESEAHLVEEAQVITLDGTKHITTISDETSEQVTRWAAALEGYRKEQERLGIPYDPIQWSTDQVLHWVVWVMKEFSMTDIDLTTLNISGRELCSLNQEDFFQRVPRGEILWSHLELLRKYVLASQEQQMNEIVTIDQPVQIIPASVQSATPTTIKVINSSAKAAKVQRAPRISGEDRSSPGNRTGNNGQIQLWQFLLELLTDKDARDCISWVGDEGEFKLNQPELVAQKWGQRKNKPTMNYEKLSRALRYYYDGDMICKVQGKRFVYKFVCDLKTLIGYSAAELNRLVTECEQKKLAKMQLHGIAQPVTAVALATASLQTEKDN
In short: as §1

ERG = molecular target: T4, ERG (Homo sapiens, UniProt P11308 1-479); conditions: protein: recombinant; tags: N-terminal GST; dsDNA, one strand shown
T4 sequence: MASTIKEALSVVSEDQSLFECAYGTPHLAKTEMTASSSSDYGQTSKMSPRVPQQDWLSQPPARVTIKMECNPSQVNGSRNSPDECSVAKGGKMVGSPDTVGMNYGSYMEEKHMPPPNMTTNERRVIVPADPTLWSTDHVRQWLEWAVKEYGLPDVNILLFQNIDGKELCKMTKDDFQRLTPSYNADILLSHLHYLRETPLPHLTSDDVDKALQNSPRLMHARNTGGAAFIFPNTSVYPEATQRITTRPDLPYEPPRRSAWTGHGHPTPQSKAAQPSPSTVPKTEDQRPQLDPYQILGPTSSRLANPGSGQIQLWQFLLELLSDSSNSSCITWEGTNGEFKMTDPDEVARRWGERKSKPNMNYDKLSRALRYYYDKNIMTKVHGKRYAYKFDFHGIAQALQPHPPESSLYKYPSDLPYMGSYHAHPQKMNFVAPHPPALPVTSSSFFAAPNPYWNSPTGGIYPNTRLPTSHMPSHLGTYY
In short: as §1

ELF1 = ELF1 (Homo sapiens, UniProt P32519 1-619); conditions: protein: recombinant; tags: N-terminal GST; dsDNA, one strand shown
Chain of ELF1 (P32519 whole entry): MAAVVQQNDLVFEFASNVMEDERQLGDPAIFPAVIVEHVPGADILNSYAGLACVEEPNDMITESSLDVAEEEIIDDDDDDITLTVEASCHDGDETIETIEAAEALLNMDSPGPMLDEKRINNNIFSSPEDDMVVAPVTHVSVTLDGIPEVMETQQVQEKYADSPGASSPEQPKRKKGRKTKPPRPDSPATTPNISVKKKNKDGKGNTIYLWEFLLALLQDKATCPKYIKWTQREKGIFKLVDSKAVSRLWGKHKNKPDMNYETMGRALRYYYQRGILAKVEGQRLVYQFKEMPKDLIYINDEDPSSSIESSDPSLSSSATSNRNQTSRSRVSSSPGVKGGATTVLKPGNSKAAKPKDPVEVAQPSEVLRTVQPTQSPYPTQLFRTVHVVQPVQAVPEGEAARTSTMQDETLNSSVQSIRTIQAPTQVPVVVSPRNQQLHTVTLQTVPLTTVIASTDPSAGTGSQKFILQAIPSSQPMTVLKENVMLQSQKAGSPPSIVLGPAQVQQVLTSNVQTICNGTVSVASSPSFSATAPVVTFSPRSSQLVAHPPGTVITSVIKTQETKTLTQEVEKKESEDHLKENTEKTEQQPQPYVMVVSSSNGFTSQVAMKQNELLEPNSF
In short: as §1

EHF = molecular target: T5, EHF (Homo sapiens, UniProt Q9NZC4 1-300); conditions: protein: recombinant; tags: N-terminal GST; dsDNA, one strand shown
T5 sequence: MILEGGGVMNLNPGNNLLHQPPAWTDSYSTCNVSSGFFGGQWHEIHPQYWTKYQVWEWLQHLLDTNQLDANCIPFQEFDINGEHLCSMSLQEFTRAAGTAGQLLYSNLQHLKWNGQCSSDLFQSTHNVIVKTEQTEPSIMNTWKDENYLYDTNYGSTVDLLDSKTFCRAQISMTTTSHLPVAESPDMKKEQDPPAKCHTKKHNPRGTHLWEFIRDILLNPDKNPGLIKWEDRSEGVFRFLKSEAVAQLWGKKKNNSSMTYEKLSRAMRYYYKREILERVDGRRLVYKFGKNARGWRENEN
In short: as §1

SPI1 = SPI1 (Homo sapiens, UniProt P17947 1-270); conditions: protein: recombinant; tags: N-terminal GST; dsDNA, one strand shown
In short: as §1

SPIB = SPIB (Homo sapiens, UniProt Q01892 1-262); conditions: protein: recombinant; tags: N-terminal GST; dsDNA, one strand shown
Chain of SPIB (Q01892 whole entry): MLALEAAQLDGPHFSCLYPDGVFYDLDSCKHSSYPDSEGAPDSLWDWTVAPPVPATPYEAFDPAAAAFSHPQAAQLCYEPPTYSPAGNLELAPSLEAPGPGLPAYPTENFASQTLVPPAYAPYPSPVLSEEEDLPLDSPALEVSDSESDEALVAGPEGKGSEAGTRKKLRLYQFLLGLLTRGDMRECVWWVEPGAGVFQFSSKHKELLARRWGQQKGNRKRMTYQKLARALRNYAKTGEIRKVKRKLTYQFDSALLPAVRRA
In short: as §1

ELK3 = molecular target: T6, ELK3 (Homo sapiens, UniProt P41970 1-407); conditions: protein: recombinant; tags: N-terminal GST; dsDNA, one strand shown
T6 sequence: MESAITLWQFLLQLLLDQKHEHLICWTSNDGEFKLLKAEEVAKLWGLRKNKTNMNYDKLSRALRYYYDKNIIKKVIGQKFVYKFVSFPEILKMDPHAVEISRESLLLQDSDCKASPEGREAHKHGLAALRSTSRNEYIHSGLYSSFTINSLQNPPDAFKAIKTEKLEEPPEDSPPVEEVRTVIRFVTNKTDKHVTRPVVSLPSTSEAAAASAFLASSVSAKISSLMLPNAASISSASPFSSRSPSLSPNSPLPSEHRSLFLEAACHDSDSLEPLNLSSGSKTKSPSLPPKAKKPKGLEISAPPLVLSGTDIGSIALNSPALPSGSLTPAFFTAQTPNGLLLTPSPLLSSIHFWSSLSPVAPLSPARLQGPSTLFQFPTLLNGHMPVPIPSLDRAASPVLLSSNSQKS
In short: as §1

FEV = molecular target: T7, FEV (Homo sapiens, UniProt Q99581 1-238); conditions: protein: recombinant; tags: N-terminal GST; dsDNA, one strand shown
T7 sequence: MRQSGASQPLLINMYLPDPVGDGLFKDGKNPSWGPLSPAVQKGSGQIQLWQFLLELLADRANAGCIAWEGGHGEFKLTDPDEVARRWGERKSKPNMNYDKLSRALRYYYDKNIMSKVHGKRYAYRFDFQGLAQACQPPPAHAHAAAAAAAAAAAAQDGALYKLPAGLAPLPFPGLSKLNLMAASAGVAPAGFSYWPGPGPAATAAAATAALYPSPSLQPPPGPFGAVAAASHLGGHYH
In short: as §1

ETV5 = ETV5 (Homo sapiens, UniProt P41161 1-510); conditions: protein: recombinant; tags: N-terminal GST; dsDNA, one strand shown
Chain of ETV5 (P41161 whole entry): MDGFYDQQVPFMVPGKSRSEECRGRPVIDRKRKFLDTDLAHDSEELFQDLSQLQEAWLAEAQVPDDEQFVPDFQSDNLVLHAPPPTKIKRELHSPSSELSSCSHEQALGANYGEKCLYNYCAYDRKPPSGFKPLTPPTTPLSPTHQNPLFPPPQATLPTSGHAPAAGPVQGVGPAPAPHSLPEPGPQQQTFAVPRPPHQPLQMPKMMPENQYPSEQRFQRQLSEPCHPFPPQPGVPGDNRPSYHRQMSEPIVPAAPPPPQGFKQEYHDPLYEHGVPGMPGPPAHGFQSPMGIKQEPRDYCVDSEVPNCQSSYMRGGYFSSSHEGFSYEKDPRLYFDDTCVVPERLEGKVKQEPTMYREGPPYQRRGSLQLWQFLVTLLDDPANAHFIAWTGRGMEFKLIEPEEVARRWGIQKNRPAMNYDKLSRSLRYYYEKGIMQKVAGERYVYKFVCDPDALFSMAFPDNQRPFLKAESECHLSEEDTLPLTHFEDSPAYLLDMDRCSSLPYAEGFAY
In short: as §1

HSF1 = HSF1 (Homo sapiens, UniProt Q00613 1-529); conditions: protein: recombinant; tags: N-terminal GST; chain copies: 3; dsDNA, one strand shown
Chain of HSF1 (Q00613 whole entry): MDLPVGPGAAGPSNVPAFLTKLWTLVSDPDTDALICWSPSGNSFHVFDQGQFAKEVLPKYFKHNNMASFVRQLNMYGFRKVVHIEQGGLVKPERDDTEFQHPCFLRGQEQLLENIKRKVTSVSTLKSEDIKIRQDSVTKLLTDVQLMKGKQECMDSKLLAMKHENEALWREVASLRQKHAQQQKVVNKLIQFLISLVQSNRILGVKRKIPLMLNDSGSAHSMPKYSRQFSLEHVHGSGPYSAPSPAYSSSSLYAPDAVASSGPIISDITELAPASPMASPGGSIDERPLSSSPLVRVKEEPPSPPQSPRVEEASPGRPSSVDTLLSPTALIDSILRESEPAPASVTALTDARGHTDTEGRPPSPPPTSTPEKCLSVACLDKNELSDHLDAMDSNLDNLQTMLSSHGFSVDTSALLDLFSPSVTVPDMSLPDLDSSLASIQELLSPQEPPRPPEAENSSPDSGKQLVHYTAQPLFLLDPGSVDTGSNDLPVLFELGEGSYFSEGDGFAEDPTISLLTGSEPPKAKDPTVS
In short: as §1

SPIC = molecular target: T8, SPIC (Homo sapiens, UniProt Q8N5J4 1-248); conditions: protein: recombinant; tags: N-terminal GST; dsDNA, one strand shown
T8 sequence: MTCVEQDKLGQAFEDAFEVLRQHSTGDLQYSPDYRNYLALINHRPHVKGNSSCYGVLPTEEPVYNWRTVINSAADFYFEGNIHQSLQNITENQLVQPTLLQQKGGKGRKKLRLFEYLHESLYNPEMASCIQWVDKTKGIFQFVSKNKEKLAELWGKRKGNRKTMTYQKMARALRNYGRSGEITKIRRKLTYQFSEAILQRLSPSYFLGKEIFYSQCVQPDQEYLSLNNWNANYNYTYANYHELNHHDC
In short: as §1

ELF4 = ELF4 (Homo sapiens, UniProt Q99607 1-663); conditions: protein: recombinant; tags: N-terminal GST; dsDNA, one strand shown
Chain of ELF4 (Q99607 whole entry): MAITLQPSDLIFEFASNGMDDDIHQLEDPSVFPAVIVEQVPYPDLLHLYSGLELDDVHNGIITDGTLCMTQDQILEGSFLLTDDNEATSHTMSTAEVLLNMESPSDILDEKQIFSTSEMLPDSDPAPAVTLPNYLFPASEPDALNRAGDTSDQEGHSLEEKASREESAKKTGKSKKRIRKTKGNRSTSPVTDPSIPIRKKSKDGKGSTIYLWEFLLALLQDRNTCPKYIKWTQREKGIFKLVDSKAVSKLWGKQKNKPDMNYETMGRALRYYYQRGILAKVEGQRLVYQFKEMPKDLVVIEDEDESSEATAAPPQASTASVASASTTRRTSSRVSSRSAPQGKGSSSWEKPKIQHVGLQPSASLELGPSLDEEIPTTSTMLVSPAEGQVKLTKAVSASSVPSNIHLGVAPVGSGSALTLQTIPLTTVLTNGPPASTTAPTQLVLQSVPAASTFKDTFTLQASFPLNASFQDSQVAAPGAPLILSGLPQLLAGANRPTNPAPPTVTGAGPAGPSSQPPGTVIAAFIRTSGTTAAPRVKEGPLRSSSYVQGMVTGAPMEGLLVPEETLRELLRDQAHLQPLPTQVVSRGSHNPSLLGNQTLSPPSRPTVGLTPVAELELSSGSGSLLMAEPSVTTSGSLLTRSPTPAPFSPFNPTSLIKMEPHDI
In short: as §1

ELK4 = molecular target: T9, ELK4 (Homo sapiens, UniProt P28324-2 1-405); conditions: protein: recombinant; tags: N-terminal GST; dsDNA, one strand shown
T9 sequence: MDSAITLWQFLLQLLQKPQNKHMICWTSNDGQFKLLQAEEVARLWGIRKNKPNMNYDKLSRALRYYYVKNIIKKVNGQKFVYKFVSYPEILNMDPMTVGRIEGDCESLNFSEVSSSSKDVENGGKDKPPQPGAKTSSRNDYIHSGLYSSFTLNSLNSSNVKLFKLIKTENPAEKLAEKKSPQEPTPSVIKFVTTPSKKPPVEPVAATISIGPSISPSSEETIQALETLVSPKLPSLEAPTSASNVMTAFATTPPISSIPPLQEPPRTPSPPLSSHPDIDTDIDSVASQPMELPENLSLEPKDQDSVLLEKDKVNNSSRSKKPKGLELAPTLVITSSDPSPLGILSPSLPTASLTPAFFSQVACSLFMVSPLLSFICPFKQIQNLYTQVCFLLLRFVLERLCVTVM
In short: as §1

ETV2 = molecular target: T10, ETV2 (Homo sapiens, UniProt O00321 1-342); conditions: protein: recombinant; tags: N-terminal GST; dsDNA, one strand shown
T10 sequence: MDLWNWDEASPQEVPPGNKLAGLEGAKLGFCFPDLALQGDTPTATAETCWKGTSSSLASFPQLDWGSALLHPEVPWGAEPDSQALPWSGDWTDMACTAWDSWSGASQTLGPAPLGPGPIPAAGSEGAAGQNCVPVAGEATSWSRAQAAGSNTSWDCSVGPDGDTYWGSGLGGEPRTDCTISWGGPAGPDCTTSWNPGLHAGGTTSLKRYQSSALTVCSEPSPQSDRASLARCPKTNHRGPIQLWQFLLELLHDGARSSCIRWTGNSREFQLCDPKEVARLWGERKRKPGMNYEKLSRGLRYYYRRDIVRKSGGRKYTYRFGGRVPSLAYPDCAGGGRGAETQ
In short: as §1

ELF3 = molecular target: T11, ELF3 (Homo sapiens, UniProt P78545 1-371); conditions: protein: recombinant; tags: N-terminal GST; dsDNA, one strand shown
T11 sequence: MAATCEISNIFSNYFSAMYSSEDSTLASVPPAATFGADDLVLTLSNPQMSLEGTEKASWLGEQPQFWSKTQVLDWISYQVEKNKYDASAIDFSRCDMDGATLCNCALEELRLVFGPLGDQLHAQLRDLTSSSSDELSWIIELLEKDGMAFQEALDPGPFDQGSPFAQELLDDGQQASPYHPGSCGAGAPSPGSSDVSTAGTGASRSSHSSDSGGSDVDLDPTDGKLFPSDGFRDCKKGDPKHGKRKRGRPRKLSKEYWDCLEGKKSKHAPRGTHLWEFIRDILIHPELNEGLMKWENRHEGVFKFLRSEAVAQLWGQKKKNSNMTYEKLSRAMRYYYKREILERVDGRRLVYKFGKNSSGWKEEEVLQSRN
In short: as §1

CRX = CRX (Homo sapiens, UniProt O43186 1-299); conditions: protein: recombinant; tags: N-terminal GST; dsDNA, one strand shown
Chain of CRX (O43186 whole entry): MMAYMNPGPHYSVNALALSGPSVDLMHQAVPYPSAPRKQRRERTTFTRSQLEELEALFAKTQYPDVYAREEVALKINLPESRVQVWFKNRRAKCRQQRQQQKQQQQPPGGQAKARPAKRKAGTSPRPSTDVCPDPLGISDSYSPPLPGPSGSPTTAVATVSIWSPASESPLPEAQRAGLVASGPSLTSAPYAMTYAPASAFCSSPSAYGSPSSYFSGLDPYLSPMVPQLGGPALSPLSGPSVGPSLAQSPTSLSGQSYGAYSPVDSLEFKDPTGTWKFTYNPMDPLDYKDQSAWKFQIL
In short: as §1

ETV1 = ETV1 (Homo sapiens, UniProt P50549 1-477); conditions: protein: recombinant; tags: N-terminal GST; dsDNA, one strand shown
Chain of ETV1 (P50549 whole entry): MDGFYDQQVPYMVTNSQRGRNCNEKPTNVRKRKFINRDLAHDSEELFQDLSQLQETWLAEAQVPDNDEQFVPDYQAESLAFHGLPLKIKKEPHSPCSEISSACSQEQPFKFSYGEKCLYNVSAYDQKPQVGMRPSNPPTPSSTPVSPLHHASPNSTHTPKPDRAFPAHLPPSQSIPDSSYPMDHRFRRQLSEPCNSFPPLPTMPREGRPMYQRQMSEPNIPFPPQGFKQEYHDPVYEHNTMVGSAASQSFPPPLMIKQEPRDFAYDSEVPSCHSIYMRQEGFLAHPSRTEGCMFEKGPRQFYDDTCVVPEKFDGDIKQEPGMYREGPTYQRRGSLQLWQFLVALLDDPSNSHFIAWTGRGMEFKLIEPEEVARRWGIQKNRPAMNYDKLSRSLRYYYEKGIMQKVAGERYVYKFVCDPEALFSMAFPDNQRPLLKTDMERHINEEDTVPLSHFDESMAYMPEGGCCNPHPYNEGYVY
In short: as §1

Q: Which binding signal (FLI1) does the source give for CTGCAA here?
A: 1.29 fold enrichment (6-mer frequency, TF over GST control)

Q: What about the binding signal (ELK1) of the same sequence?
A: 1.3 fold enrichment (6-mer frequency, TF over GST control)

Q: And the binding signal (GABPA)?
A: 1.2 fold enrichment (6-mer frequency, TF over GST control)

Q: What about the binding signal (ERG) of the same sequence?
A: 1.23 fold enrichment (6-mer frequency, TF over GST control)

Q: What about the binding signal (ELF1) of the same sequence?
A: 1.36 fold enrichment (6-mer frequency, TF over GST control)

Q: And the binding signal (EHF)?
A: 1.2 fold enrichment (6-mer frequency, TF over GST control)

Q: What about the binding signal (SPI1) of the same sequence?
A: 1.31 fold enrichment (6-mer frequency, TF over GST control)

Q: And the binding signal (SPIB)?
A: 1.27 fold enrichment (6-mer frequency, TF over GST control)

Q: And the binding signal (ELK3)?
A: 1.33 fold enrichment (6-mer frequency, TF over GST control)

Q: What about the binding signal (FEV) of the same sequence?
A: 1.29 fold enrichment (6-mer frequency, TF over GST control)

Q: What about the binding signal (ETV5) of the same sequence?
A: 1.3 fold enrichment (6-mer frequency, TF over GST control)

Q: What about the binding signal (HSF1) of the same sequence?
A: 1.14 fold enrichment (6-mer frequency, TF over GST control)

Q: And the binding signal (SPIC)?
A: 1.2 fold enrichment (6-mer frequency, TF over GST control)

Q: And the binding signal (ELF4)?
A: 1.23 fold enrichment (6-mer frequency, TF over GST control)

Q: And the binding signal (ELK4)?
A: 1.32 fold enrichment (6-mer frequency, TF over GST control)

Q: And the binding signal (ETV2)?
A: 1.07 fold enrichment (6-mer frequency, TF over GST control)

Q: What about the binding signal (ELF3) of the same sequence?
A: 1.4 fold enrichment (6-mer frequency, TF over GST control)

Q: And the binding signal (CRX)?
A: 1.05 fold enrichment (6-mer frequency, TF over GST control)

Q: And the binding signal (ETV1)?
A: 1.24 fold enrichment (6-mer frequency, TF over GST control)
